# Experimental data: PubChem BioAssay (NCATS)
# Records with an inconclusive call do not appear. The source made the active and inactive calls. Calls come from the whole dose curve; as a rule, active = well fitted cell-killing curve with a large enough effect; inconclusive = small, poorly fitted or top-dose-only effect, or effect the other way; inactive = no such curve, though single readings can be large or run the other way.
# Test: Quantitative High-Throughput drug screen in 47 multiple myeloma cell lines against the NCATS MIPE library collection: PE2_PLB cell viability assay (AID 1919869); note: nearly all actives have a fitted effect of over 35% in size
# Details: PE2_PLB myeloma cells viability, ATP luminescence, 48 h; series mostly up to 45.8 µM
# How it was run: (§1)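 qHTS format: cells plated (500/well), pin-dosed with MIPE 4.0 compounds, kept 48 h at 37 °C. Readout was CellTiter-Glo luminescence, median RLU.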
# Potency is the fitted concentration of half-maximal effect.
row,Compound,Potency
1,CCCCCCCCCC(=O)N[C@@H](Cc1c[nH]c2ccccc12)C(=O)N[C@H](CC(N)=O)C(=O)N[C@@H](CC(=O)O)C(=O)N[C@@H]1C(=O)NCC(=O)N[C@@H](CCCN)C(=O)N[C@@H](CC(=O)O)C(=O)N[C@H](C)C(=O)N[C@@H](CC(=O)O)C(=O)NCC(=O)N[C@H](CO)C(=O)N[C@@H]([C@@H](C)CC(=O)O)C(=O)N[C@@H](CC(=O)c2ccccc2N)C(=O)O[C@@H]1C,inactive
2,COc1ccc(OC)c(-c2nnc3ccc(-c4ccc(OC)c(O[C@@H]5CCOC5)c4)nn23)c1,8.33 µM (active)
3,Cc1nc2ccc(CN(C)c3ccc(C(=O)N[C@@H](CCC(=O)O)C(=O)O)s3)cc2c(=O)[nH]1,inactive
4,C[C@@H]1CN(CC(=O)Nc2ccc3c(c2)Cc2cccc(-c4cc(=O)cc(N5CCOCC5)o4)c2S3)C[C@H](C)O1,13.2 µM (active)
5,CC(=O)c1c(C)c2cnc(Nc3ccc(N4CCNCC4)cn3)nc2n(C2CCCC2)c1=O,18.7 µM (active)
6,COc1cc(C)c(Sc2cnc(NC(=O)c3ccc(CNC(C)C(C)C)cc3)s2)cc1C(=O)N1CCN(C(C)=O)CC1 (stereo unspecified),13.2 µM (active)
7,COc1cc2c(cc1-c1c(C)noc1C)ncc1[nH]c(=O)n([C@H](C)c3ccccn3)c12,14.8 µM (active)
8,CC(=O)OCCN1C(=O)c2c(C)nc3ccc(S(=O)(=O)N4CCOCC4)cc3c2C1=O,inactive
9,C1Cc2[nH]nc(-c3nn[nH]n3)c2C1,inactive
10,CC(=O)Nc1nc(C)c(-c2ccc(Cl)c(S(=O)(=O)NCCO)c2)s1,4.69 µM (active)
11,Nc1ccc(C(=O)c2cc3c(ccc4ccccc43)[nH]2)cc1,2.96 µM (active)
12,Nc1ncnc2c1c(-c1cnc3[nH]ccc3c1)nn2C1CCCC1,1.32 µM (active)
13,CNc1nccc(-c2cccnc2Oc2cc(C(=O)Nc3cccc(C(F)(F)F)c3)ccc2C)n1,6.62 µM (active)
14,COc1cc(=C2C=c3ccccc3=N2)[nH]c1=Cc1[nH]c(C)cc1C,1.48 µM (active)
15,Cn1cc(-c2[nH]c3cc(NC(=O)[C@H](N)C4CCCCC4)cc4c3c2C=NNC4=O)cn1,0.372 µM (active)
16,C[C@@]12O[C@@H](C[C@]1(O)CO)n1c3ccccc3c3c4c(c5c6ccccc6n2c5c31)CNC4=O,0.118 µM (active)
17,CN1CCN(c2cc(C(=O)Nc3ccc4c(c3)-c3c(c(C(N)=O)nn3-c3ccc(F)cc3)CC4)c(Cl)cn2)CC1,1.48 µM (active)
18,O=C1CCC[C@@H]2[C@H]3CCC[N+]4([O-])CCC[C@@H](CN12)[C@@H]34 (stereo partly specified),inactive
19,CC(C)c1ccc(Cn2ccc3c4c(N)nc(NC5CC5)nc4ccc32)cc1,2.35 µM (active)
20,N#Cc1c(O)c2c(-c3ccc(-c4ccccc4O)cc3)csc2[nH]c1=O,inactive
21,O=C(C=Cc1cccnc1)NCCCCC1CCN(C(=O)c2ccccc2)CC1,0.0132 µM (active)
22,CC=CC1=C(C(=O)O)N2C(=O)[C@H](NC(=O)[C@H](N)c3ccc(O)cc3)[C@@H]2SC1,inactive
23,Cc1c(C)n(Cc2ccc(-c3ccccc3C(=O)O)cc2)c2ccc(C(=O)N[C@@H](C)c3ccc([N+](=O)[O-])cc3)cc12,11.8 µM (active)
24,O=C(O)c1ccc2c(c1)nc(Nc1cccc(Cl)c1)c1ccncc12,2.64 µM (active)
25,Cc1ccc2nc(NC(=O)CSc3nc4c(c(=O)n3-c3ccccc3)SCC4)sc2c1,9.35 µM (active)
26,CC1=C(CO)C(=O)O[C@@H]([C@@H](C)[C@H]2CC[C@H]3[C@@H]4C[C@H]5O[C@]56[C@@H](O)C=CC(=O)[C@]6(C)[C@@H]4CC[C@]23C)C1,0.166 µM (active)
27,Cc1cc(Nc2nc(N[C@@H](C)c3ccc(F)cc3)c(C#N)cc2F)n[nH]1,0.935 µM (active)

# Test: Quantitative High-Throughput drug screen in 47 multiple myeloma cell lines against the NCATS MIPE library collection: PCM6_Riken cell viability assay (AID 1919870); note: nearly all actives have a fitted effect of over 30% in size
# Details: CellTiter-Glo ATP, 48 h; series mostly up to 45.8 µM
# How it was run: as §1
row,Compound,Potency
1,Cc1cn(-c2cc(NC(=O)c3ccc(C)c(Nc4nccc(-c5cccnc5)n4)c3)cc(C(F)(F)F)c2)cn1,inactive
2,CCCCCCCCCC(=O)N[C@@H](Cc1c[nH]c2ccccc12)C(=O)N[C@H](CC(N)=O)C(=O)N[C@@H](CC(=O)O)C(=O)N[C@@H]1C(=O)NCC(=O)N[C@@H](CCCN)C(=O)N[C@@H](CC(=O)O)C(=O)N[C@H](C)C(=O)N[C@@H](CC(=O)O)C(=O)NCC(=O)N[C@H](CO)C(=O)N[C@@H]([C@@H](C)CC(=O)O)C(=O)N[C@@H](CC(=O)c2ccccc2N)C(=O)O[C@@H]1C,inactive
3,COc1ccc(OC)c(-c2nnc3ccc(-c4ccc(OC)c(O[C@@H]5CCOC5)c4)nn23)c1,7.43 µM (active)
4,C[C@@H]1CN(CC(=O)Nc2ccc3c(c2)Cc2cccc(-c4cc(=O)cc(N5CCOCC5)o4)c2S3)C[C@H](C)O1,9.35 µM (active)
5,CC(=O)c1c(C)c2cnc(Nc3ccc(N4CCNCC4)cn3)nc2n(C2CCCC2)c1=O,5.9 µM (active)
6,COc1cc(C)c(Sc2cnc(NC(=O)c3ccc(CNC(C)C(C)C)cc3)s2)cc1C(=O)N1CCN(C(C)=O)CC1 (stereo unspecified),23.5 µM (active)
7,COC(=O)C1=C(C)NC(C)=C(C(=O)OCCN2CCN(C(c3ccccc3)c3ccccc3)CC2)C1c1cccc([N+](=O)[O-])c1 (stereo unspecified),inactive
8,COc1cc2c(cc1-c1c(C)noc1C)ncc1[nH]c(=O)n([C@H](C)c3ccccn3)c12,6.62 µM (active)
9,CC(=O)OCCN1C(=O)c2c(C)nc3ccc(S(=O)(=O)N4CCOCC4)cc3c2C1=O,inactive
10,C1Cc2[nH]nc(-c3nn[nH]n3)c2C1,inactive
11,CC(=O)Nc1nc(C)c(-c2ccc(Cl)c(S(=O)(=O)NCCO)c2)s1,4.69 µM (active)
12,Nc1nc(NCCNc2ncc(-n3ccnc3)c(-c3ccc(Cl)cc3Cl)n2)ccc1[N+](=O)[O-],2.35 µM (active)
13,Nc1ncnc2c1c(-c1cnc3[nH]ccc3c1)nn2C1CCCC1,1.48 µM (active)
14,CNc1nccc(-c2cccnc2Oc2cc(C(=O)Nc3cccc(C(F)(F)F)c3)ccc2C)n1,4.18 µM (active)
15,COc1cc(=C2C=c3ccccc3=N2)[nH]c1=Cc1[nH]c(C)cc1C,5.9 µM (active)
16,O=C(O)Cn1nnc(-c2cc(N3CCC(Oc4cc(F)ccc4Br)CC3)no2)n1,inactive
17,Cn1cc(-c2[nH]c3cc(NC(=O)[C@H](N)C4CCCCC4)cc4c3c2C=NNC4=O)cn1,1.05 µM (active)
18,C[C@@]12O[C@@H](C[C@]1(O)CO)n1c3ccccc3c3c4c(c5c6ccccc6n2c5c31)CNC4=O,0.526 µM (active)
19,CN1CCN(c2cc(C(=O)Nc3ccc4c(c3)-c3c(c(C(N)=O)nn3-c3ccc(F)cc3)CC4)c(Cl)cn2)CC1,2.64 µM (active)
20,CCCCc1nc2cc(C=CC(=O)NO)ccc2n1CCN(CC)CC,0.0132 µM (active)
21,Cn1c(CNc2ccc(C(=N)N)cc2)nc2cc(C(=O)N(CCC(=O)O)c3ccccn3)ccc21,inactive
22,O=C1CCC[C@@H]2[C@H]3CCC[N+]4([O-])CCC[C@@H](CN12)[C@@H]34 (stereo partly specified),inactive
23,CC(C)c1ccc(Cn2ccc3c4c(N)nc(NC5CC5)nc4ccc32)cc1,5.9 µM (active)
24,N#Cc1c(O)c2c(-c3ccc(-c4ccccc4O)cc3)csc2[nH]c1=O,inactive
25,O=C(C=Cc1cccnc1)NCCCCC1CCN(C(=O)c2ccccc2)CC1,0.0264 µM (active)
26,CC=CC1=C(C(=O)O)N2C(=O)[C@H](NC(=O)[C@H](N)c3ccc(O)cc3)[C@@H]2SC1,inactive
27,O=C(O)c1ccc2c(c1)nc(Nc1cccc(Cl)c1)c1ccncc12,2.64 µM (active)
28,CC1=C(CO)C(=O)O[C@@H]([C@@H](C)[C@H]2CC[C@H]3[C@@H]4C[C@H]5O[C@]56[C@@H](O)C=CC(=O)[C@]6(C)[C@@H]4CC[C@]23C)C1,0.166 µM (active)
29,Cc1cc(Nc2nc(N[C@@H](C)c3ccc(F)cc3)c(C#N)cc2F)n[nH]1,16.6 µM (active)
